# Measured values: PubChem BioAssay AID1053118 (Broad Institute, 2014)
# Measured potencies and affinities stand elsewhere. Activity calls are given as the source filed them.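 Rule for the calls: active = fitted half-maximal concentration for ATP signal loss at most twice the top valid dose; inconclusive = flat curve between -70 and -30%, or an invalid fit; inactive = flat within ±30%, wrong direction, or potency past limit.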
# Assay: HepG2 cell cytotoxicity, dose response, cytotoxicity control, cherry-picks, set 5 (AID 1053118);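 note: 0% = neutral control wells and -100% = mitoxantrone positive control wells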
# Conditions: HepG2 viability, ATP luminescence, 72 h; series mostly up to 26 µM; activity change, negative = cytotoxicity: at the top concentration
row,SMILES,"activity change, negative = cytotoxicity"
1,O=C(Nc1ccccc1F)N1C[C@H]2[C@@H](c3ccccc31)[C@H](CO)N2C(=O)C1CC1,8.97% (inactive)
2,COC(=O)C[C@H]1CC[C@@H]2[C@@H](COc3ccc(NC(=O)Cc4cccs4)cc3C(=O)N2C)O1,-5.57% (inactive)
3,COc1ccccc1N(CC(=O)N(CC(C)C)CC(C)C)S(=O)(=O)c1cccs1,16.9% (inactive)
4,C[C@H]1CN([C@@H](C)CO)C(=O)c2cc(-c3ccccc3)cnc2O[C@H]1CN(C)Cc1ccccc1,-17.2% (inactive)
5,C[C@H](O)C#Cc1ccc2c(c1)O[C@@H](CN(C)C)[C@H](C)CN([C@@H](C)CO)S2(=O)=O,4.59% (inactive)
6,Cc1ccc(S(=O)(=O)N2CC[C@H]3[C@H](CO)Nc4ccc(-c5cccc(C(=O)N(C)C)c5)cc4[C@H]32)cc1,-0.705% (inactive)
7,N#C[C@@H]1[C@@H](c2ccccc2C2=CCCCC2)[C@H](CO)N1S(=O)(=O)c1ccccc1,-11.6% (inactive)
8,Cc1ccc(NC(=O)COC(=O)c2cc(Cl)ccc2[N+](=O)[O-])c(C)c1,-3.95% (inactive)
9,O=C(c1cccnc1)N1C[C@H]2[C@@H](c3ccccc31)[C@H](CO)N2CC1CCCC1,-10.3% [at 23.5 µM] (inactive)
10,COc1ccc(-c2csc(CCn3nc(C)cc3C)n2)cc1OC,-11.4% (inactive)
11,C[C@@H]1CN([C@H](C)CO)C(=O)c2cc(-c3ccccc3)cnc2O[C@@H]1CN(C)Cc1ccccc1,-13% (inactive)
12,COc1ccccc1CNc1nc(NCc2cnc(C)cn2)c2sccc2n1,2.3% (inactive)
13,C[C@H]1CN([C@@H](C)CO)C(=O)c2cc(-c3ccccc3)cnc2O[C@@H]1CN(C)C(=O)c1cccc(F)c1,-10.7% (inactive)
14,O=S(=O)(c1ccccc1F)N1CC[C@H]2[C@H](CO)Nc3ccc(-c4cccc(F)c4)cc3[C@H]21,-6.96% [at 23.5 µM] (inactive)
15,N#Cc1ccc(-c2ccc3c(c2)[C@@H]2[C@@H](CCN2S(=O)(=O)c2ccccc2F)[C@H](CO)N3)cc1,1.1% (inactive)
16,CCCCOc1ccc(C(C)NC(=O)C2CCCN(S(=O)(=O)CCC)C2)cc1 (stereo not given),-28.5% (inactive)
17,O=S(=O)(c1ccccc1F)N1CC[C@@H]2[C@H]1c1cc(-c3cccc(F)c3)ccc1N[C@@H]2CO,-0.143% (inactive)
18,O=C(OCC(O)C(O)COC(=O)c1ccccc1)c1ccccc1 (stereo not given),-20% (inactive)

row,SMILES,"activity change, negative = cytotoxicity"
1,Cc1ccc([N+](=O)[O-])cc1NC(=O)CN(C(=O)c1ccccc1Cl)C1CCCCC1,-5.3% (inactive)
2,O=S(=O)(c1cccc(F)c1)N1CC[C@H]2[C@H](CO)Nc3ccc(-c4cccc(F)c4)cc3[C@H]21,-7.37% (inactive)
3,CO[C@@H]1CN(C)C(=O)c2cc(NC(=O)Nc3ccc(Cl)c(Cl)c3)ccc2OC[C@H](C)NC[C@H]1C,-17.4% (inactive)
4,COC(=O)c1cn(CC(=O)NCc2ccco2)c2ccccc12,-1.99% (inactive)
5,CC(C)NC(=O)N(C)C[C@H]1Oc2ccc(NC(=O)CCN3CCOCC3)cc2C(=O)N([C@H](C)CO)C[C@@H]1C,-12.2% (inactive)
6,Cc1ccc(Nc2nnc(SCc3ccccc3)s2)cc1,9.81% (inactive)
7,Cc1ccc(S(=O)(=O)N2CC[C@@H]3[C@H](CO)Nc4ccc(-c5cccc(C(=O)N(C)C)c5)cc4[C@@H]32)cc1,-21.2% (inactive)
8,Cc1cc(C)n2ncc(C(=O)NCc3ccc(Cl)cc3)c2n1,-17.4% (inactive)
9,C[C@H]1CN([C@@H](C)CO)C(=O)c2cc(NC(=O)C3CCCCC3)ccc2O[C@@H]1CN(C)Cc1ccc(-c2ccccc2)cc1,-9.22% (inactive)
10,COc1ncccc1C(=O)NC1CCCc2c1cnn2-c1ccc(C)c(C)c1 (stereo not given),11.9% (inactive)
11,O=C(Nc1ccccc1F)N1C[C@@H]2[C@H](c3ccccc31)[C@H](CO)N2C(=O)C1CC1,-13.3% [at 23.5 µM] (inactive)
12,CCc1nc2c(OCCc3cccc(OC)c3)cccn2c1N(C)C(=O)c1ccc(C)cc1,-1.29% (inactive)
13,COC(=O)C[C@H]1CC[C@H]2[C@@H](COc3ccc(NC(=O)Cc4cccs4)cc3C(=O)N2C)O1,7.86% (inactive)
14,CC(C)C(=O)Nc1ccc2c(c1)C(=O)N(C)[C@@H]1CC[C@H](CC(=O)O)O[C@@H]1CO2,0.011% [at 23.5 µM] (inactive)
15,CCN(Cc1ccncc1)C(=O)c1ccc2c(c1)S(=O)(=O)c1ccccc1C2=O,-19.5% (inactive)
16,COc1cccc(-c2ccc3c(c2)[C@H]2[C@H](CCN2S(=O)(=O)c2cccc(OC)c2)[C@H](CO)N3)c1,-36.4% (inactive)
17,Nc1nc(-c2cc3c(cc2Cl)OCCO3)cs1,-13.3% (inactive)
